Results on 51 compounds are retold here after PubChem BioAssay AID588511 (Johns Hopkins Ion Channel Center, 2011).

Out of some 310,000 compounds screened, about 3,600 (1.2%) were called active.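 The calls were made as follows: active = ratio plate-corrected score three or more library SD toward inhibition, starting fluorescence score within five deviations; inactive = the rest.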 Many of the other results were omitted from the sample, so actives are more common in it than they were.

Anoctamin-1 (Mus musculus), sequence (Q8BHY3 whole entry, looked up): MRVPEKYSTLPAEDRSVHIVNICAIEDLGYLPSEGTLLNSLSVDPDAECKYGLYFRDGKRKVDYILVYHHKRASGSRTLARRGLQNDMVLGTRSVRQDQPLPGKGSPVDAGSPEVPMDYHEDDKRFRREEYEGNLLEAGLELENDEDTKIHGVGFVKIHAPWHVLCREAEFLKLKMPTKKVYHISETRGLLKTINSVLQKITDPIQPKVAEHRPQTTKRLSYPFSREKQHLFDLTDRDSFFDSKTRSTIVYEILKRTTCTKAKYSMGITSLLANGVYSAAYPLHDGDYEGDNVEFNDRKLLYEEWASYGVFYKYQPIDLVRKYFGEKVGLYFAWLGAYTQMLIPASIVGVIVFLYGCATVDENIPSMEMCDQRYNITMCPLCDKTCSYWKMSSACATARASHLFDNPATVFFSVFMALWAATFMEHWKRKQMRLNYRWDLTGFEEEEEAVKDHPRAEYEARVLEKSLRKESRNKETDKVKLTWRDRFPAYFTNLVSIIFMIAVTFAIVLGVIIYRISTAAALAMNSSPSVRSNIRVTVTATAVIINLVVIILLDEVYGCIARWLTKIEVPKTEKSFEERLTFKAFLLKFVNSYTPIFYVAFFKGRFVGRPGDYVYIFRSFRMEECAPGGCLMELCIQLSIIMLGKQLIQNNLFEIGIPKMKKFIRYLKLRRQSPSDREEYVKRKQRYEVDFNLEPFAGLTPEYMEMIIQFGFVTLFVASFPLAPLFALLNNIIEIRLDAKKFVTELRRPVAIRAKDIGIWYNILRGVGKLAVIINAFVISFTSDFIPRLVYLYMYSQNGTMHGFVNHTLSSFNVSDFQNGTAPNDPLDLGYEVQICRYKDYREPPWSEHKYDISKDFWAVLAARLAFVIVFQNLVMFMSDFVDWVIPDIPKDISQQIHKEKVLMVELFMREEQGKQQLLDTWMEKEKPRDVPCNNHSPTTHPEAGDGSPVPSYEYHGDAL

The experiment addresses Anoctamin-1 (Mus musculus) (UniProt Q8BHY3). In words: blockers of mouse ANO1 Ca-activated Cl channel – cell-based, HTS, primary screen (AID 588511).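 As to normalized B-score (activity score, 25-100; higher = stronger inhibition): score derived from kinetic fluorescence span divided by baseline fluorescence per well.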 The following applies: HEK293 TMEM16A/YFP iodide influx fluorescence, ionomycin; at 10 µM.
As to `COc1ccc(NC(=O)C2CCN(S(=O)(=O)c3ccc4[nH]c(=O)oc4c3)CC2)c(OC)c1`, the normalized B-score (activity score, 25-100; higher = stronger inhibition) result is “inactive”.

Regarding `CC(C)/C=N/NC(=O)c1cc(Br)ccc1O`, the normalized B-score (activity score, 25-100; higher = stronger inhibition) result is “inactive”.

`O=C(CSc1nc(=O)n2ccccc2n1)Nc1ccc2c(c1)OCCO2`: the normalized B-score (activity score, 25-100; higher = stronger inhibition) result was “inactive”.

In the case of `CS(=O)(=O)N(CC(=O)N1CCN(c2ccc(F)cc2)CC1)C1CCCCC1`, the normalized B-score (activity score, 25-100; higher = stronger inhibition) result is “inactive”.

Take `CC(=O)Nc1ccc(NC(=O)[C@@H](NC(=O)c2cccc(C)c2)C(C)C)cc1`: the normalized B-score (activity score, 25-100; higher = stronger inhibition) result was “inactive”.

As for `Cc1nc2c(C(=O)NCc3ccc4c(c3)OCO4)c[nH]n2c(=O)c1Cc1ccccc1F`, the normalized B-score (activity score, 25-100; higher = stronger inhibition) was 100 (active).

With `O=c1ccc2cc(S(=O)(=O)NCCCc3ccccc3)ccc2[nH]1`, the normalized B-score (activity score, 25-100; higher = stronger inhibition) result is “inactive”.

On to `CCc1ccc[n+](-c2nc([O-])sc2C=O)c1`, for which the normalized B-score (activity score, 25-100; higher = stronger inhibition) entry is “inactive”.

On to `Cc1ccc(-n2[nH]c(C)c(/C=N/N3C(=O)c4cccc5cccc(c45)C3=O)c2=O)cc1`, for which the normalized B-score (activity score, 25-100; higher = stronger inhibition) is 100 (active).

As to `CC(C)Nc1nnc(SCC(=O)/C=C2\N(C)c3ccccc3C2(C)C)s1`, the normalized B-score (activity score, 25-100; higher = stronger inhibition) entry was “inactive”.

As for `N#Cc1nc(COc2ccc(-c3ccccc3)cc2)oc1NCc1cccnc1`, the normalized B-score (activity score, 25-100; higher = stronger inhibition) is 100 (active).

Turning to `Fc1cc(F)c2nc(Nc3nc4c(F)cccc4s3)sc2c1`, the normalized B-score (activity score, 25-100; higher = stronger inhibition) is 100 (active).

For `COc1ccccc1-n1c(SCC(=O)Nc2cccc(C(=O)O)c2)nnc1-c1ccccc1O`, the normalized B-score (activity score, 25-100; higher = stronger inhibition) result was “inactive”.

`COc1ccc(/C=C2\SC(=O)N(CCC(=O)NCCCn3ccnc3)C2=O)cc1`: the normalized B-score (activity score, 25-100; higher = stronger inhibition) entry is “inactive”.

On to `CS(=O)(=O)N1CCN=C1SCc1ccc(F)cc1`, for which the normalized B-score (activity score, 25-100; higher = stronger inhibition) entry is “inactive”.

Turning to `COc1cccc(-c2nnc(NC(=O)c3ccc(S(=O)(=O)N(CC(C)C)CC(C)C)cc3)o2)c1`, the normalized B-score (activity score, 25-100; higher = stronger inhibition) was 100 (active).

For `Cc1ccc([C@@H]2CC=C(C(=O)O)[C@H](c3cccc(Cl)c3)N2S(=O)(=O)c2ccc(C)cc2)cc1`, the normalized B-score (activity score, 25-100; higher = stronger inhibition) result is “inactive”.

With `CC(=O)NC1C(Oc2ccc(C=O)cc2)OC(COC(C)=O)C(OC(C)=O)C1OC(C)=O` (stereo unspecified), the normalized B-score (activity score, 25-100; higher = stronger inhibition) entry was “inactive”.

In the case of `O=C(Nc1ccccc1)Nc1nnc(COc2ccccc2F)s1`, the normalized B-score (activity score, 25-100; higher = stronger inhibition) entry is “inactive”.

`Cc1ccc(S(=O)(=O)N2[C@@H](c3cccc(Cl)c3)C(C(=O)O)=CC[C@H]2c2ccc(Cl)c(Cl)c2)cc1`: the normalized B-score (activity score, 25-100; higher = stronger inhibition) is 100 (active).

For `COc1ccc2oc(C(=O)NCC(Cc3ccccc3)N(C)C)c(C)c2c1` (stereo unspecified), the normalized B-score (activity score, 25-100; higher = stronger inhibition) entry was “inactive”.

Consider `CC(=O)NCCc1ccc(S(=O)(=O)Nc2ccc(C)c(S(=O)(=O)N3CCOCC3)c2)cc1`, for which the normalized B-score (activity score, 25-100; higher = stronger inhibition) entry is “inactive”.

Turning to `CNS(=O)(=O)c1cnccc1N1CCN(c2cccc(C)c2)CC1`, the normalized B-score (activity score, 25-100; higher = stronger inhibition) entry was “inactive”.

For `CC(C)(C)c1cc(NC(=O)NN2CCOCC2)nn1-c1c(Cl)cc(Cl)cc1Cl`, the normalized B-score (activity score, 25-100; higher = stronger inhibition) entry is “inactive”.

In the case of `Cc1ccc(F)cc1NC(=O)Cc1nn(C)c(=O)c2ccccc12`, the normalized B-score (activity score, 25-100; higher = stronger inhibition) was 100 (active).

Consider `CN(CC(=O)NCCc1ccccc1)S(=O)(=O)c1cnc[nH]1`, for which the normalized B-score (activity score, 25-100; higher = stronger inhibition) result is “inactive”.

Regarding `COc1ccc(CNC(=O)C(=O)N2CCC3(CC2)OCCN3S(=O)(=O)c2ccc(C)cc2)cc1`, the normalized B-score (activity score, 25-100; higher = stronger inhibition) result is “inactive”.

Turning to `COc1cccc(NC(=O)CCc2nnc3ccc(N4CCC(C)CC4)nn23)c1`, the normalized B-score (activity score, 25-100; higher = stronger inhibition) result is “inactive”.

For the compound `Cn1nccc1C(=O)NC1CCCc2c1cnn2-c1ccccc1F` (stereo unspecified), the normalized B-score (activity score, 25-100; higher = stronger inhibition) result was “inactive”.

In the case of `C#CCOCCOCCOCCNc1nc(N2CCN(C(=O)CCCCCCCCCCNC(=O)Cn3cc(CCCCCN)nn3)CC2)nc(N2CCN(C(=O)CCCCCCCCCCNC(=O)[C@H](CO)n3cc(CCCSC)nn3)CC2)n1`, the normalized B-score (activity score, 25-100; higher = stronger inhibition) result is “inactive”.

As to `CCc1cc2c(NC(Cc3ccccc3)C(=O)O)ncnc2s1` (stereo unspecified), the normalized B-score (activity score, 25-100; higher = stronger inhibition) entry was “inactive”.

Take `CCCCNC(=O)c1ccccc1NC(=O)c1ccccc1N(C)S(C)(=O)=O`: the normalized B-score (activity score, 25-100; higher = stronger inhibition) result was “inactive”.

As for `CN(C)/C=N/c1cc(=O)n(C)c(=O)n1CC1CC1`, the normalized B-score (activity score, 25-100; higher = stronger inhibition) entry is “inactive”.

With `S=C(NCc1ccco1)Nc1ccc2c(c1)OCCO2`, the normalized B-score (activity score, 25-100; higher = stronger inhibition) result is “inactive”.

Turning to `S=C(Nc1ccc(Br)cc1)NC1CCN(Cc2ccccc2)CC1`, the normalized B-score (activity score, 25-100; higher = stronger inhibition) was 25 (active).

For the compound `CC1=C(C(=O)NC2CC(C)(C)Cc3c2cnn3-c2ccc(C)cc2)OCCO1` (stereo unspecified), the normalized B-score (activity score, 25-100; higher = stronger inhibition) result was “inactive”.

On to `OCC[C@H]1C[C@@H](O)[C@H](O)[C@]2(OCCCc3ccccc32)O1`, for which the normalized B-score (activity score, 25-100; higher = stronger inhibition) result is “inactive”.

Take `Cc1ccc(-c2csc(-c3cc(C)on3)n2)cc1`: the normalized B-score (activity score, 25-100; higher = stronger inhibition) entry is “inactive”.

Regarding `O=C(NCCC1CCCCN1S(=O)(=O)c1ccccc1)C(=O)NCC1CCCO1` (stereo unspecified), the normalized B-score (activity score, 25-100; higher = stronger inhibition) entry was “inactive”.

`Cc1c(NS(=O)(=O)c2ccc(NC3CCCC3)c([N+](=O)[O-])c2)c(=O)n(-c2ccccc2)n1C`: the normalized B-score (activity score, 25-100; higher = stronger inhibition) result was “inactive”.

As to `Cc1ccc(NC(=O)CSc2nn3c(=O)c(C)nnc3s2)cc1Cl`, the normalized B-score (activity score, 25-100; higher = stronger inhibition) result is “inactive”.

For `Cc1noc(C)c1-c1nc(CSc2ccc(Cl)cc2)no1`, the normalized B-score (activity score, 25-100; higher = stronger inhibition) result was “inactive”.

For the compound `O=C(CNC(=O)c1ccccc1)Oc1ccc([N+](=O)[O-])cc1`, the normalized B-score (activity score, 25-100; higher = stronger inhibition) result was “inactive”.

Turning to `CCC(=O)Nc1nc2ccccc2n1Cc1ccccc1C`, the normalized B-score (activity score, 25-100; higher = stronger inhibition) entry was “inactive”.

For the compound `Clc1ccc(-c2nc3ccccn3c2CN2CCSCC2)cc1`, the normalized B-score (activity score, 25-100; higher = stronger inhibition) result is “inactive”.

For `CCc1cc2c(N3CCN(c4nnc(CC)s4)CC3)ncnc2s1`, the normalized B-score (activity score, 25-100; higher = stronger inhibition) is 100 (active).

Regarding `Cc1[nH]n(-c2cccc(Cl)c2)c(=O)c1-c1ccc(Cl)cc1`, the normalized B-score (activity score, 25-100; higher = stronger inhibition) is 25 (active).

For `O=C(N/N=C/c1cccc2cccnc12)[C@H]1C[C@@H]1c1ccccc1`, the normalized B-score (activity score, 25-100; higher = stronger inhibition) entry is “inactive”.

Turning to `CSc1ncc(Sc2ccccc2)c(C(=O)O)n1`, the normalized B-score (activity score, 25-100; higher = stronger inhibition) entry was “inactive”.

`CCN(CC)S(=O)(=O)c1ccc(N(C)Cc2ccc(C(F)(F)F)cc2)nc1`: the normalized B-score (activity score, 25-100; higher = stronger inhibition) was 100 (active).

`CCN(CC)C(=O)Oc1ccc(OC(=O)N(CC)CC)cc1`: the normalized B-score (activity score, 25-100; higher = stronger inhibition) entry is “inactive”.
